# In PMC7862700, “An all-to-all approach to the identification of sequence-specific readers for epigenetic DNA modifications on cytosine”:
# Assays:
# Assay in all cases: DAPPL (digital affinity profiling via proximity ligation, sequencing); 10 mM Tris-HCl pH 7.5, 50 mM NaCl, 1 mM DTT, 4% glycerol, room temperature, 30 min; GST-TFs on glutathione beads, 16-mer random dsDNA library, 0.1% formaldehyde crosslink after washing; high values mean tight binding
# FLI1 = target: T1, FLI1 (Homo sapiens, UniProt Q01543 1-452); details: protein: recombinant; tags: N-terminal GST; dsDNA, one strand shown
# T1 sequence: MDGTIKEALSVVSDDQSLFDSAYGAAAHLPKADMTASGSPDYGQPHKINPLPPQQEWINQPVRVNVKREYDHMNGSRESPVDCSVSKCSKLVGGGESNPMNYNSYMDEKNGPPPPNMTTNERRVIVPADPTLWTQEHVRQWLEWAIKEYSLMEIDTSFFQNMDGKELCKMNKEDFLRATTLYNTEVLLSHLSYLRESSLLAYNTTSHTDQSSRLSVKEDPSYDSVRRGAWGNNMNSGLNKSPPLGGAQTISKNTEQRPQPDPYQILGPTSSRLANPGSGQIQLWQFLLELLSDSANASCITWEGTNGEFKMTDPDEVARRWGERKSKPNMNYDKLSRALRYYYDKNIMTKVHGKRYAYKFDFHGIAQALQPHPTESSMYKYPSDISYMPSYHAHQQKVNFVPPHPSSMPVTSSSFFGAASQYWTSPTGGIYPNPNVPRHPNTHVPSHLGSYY
# Procedure, shortened: (§1)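 Human transcription factors fused to GST were expressed in yeast, captured on glutathione beads, given DNA barcodes and pooled with a GST-only negative control. Pools were incubated with 200 nmole of a 16-mer random double-stranded DNA library in Tris/NaCl/DTT/glycerol buffer at room temperature for 30 min. They were then washed, crosslinked with 0.1% formaldehyde, proximity-ligated (BsaI/T4 ligase, 1 h, 37 °C), PCR-amplified and sequenced on an Illumina NextSeq500. Binding signal is each 6-mer's read frequency for a factor divided by its frequency for the GST control.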
# ELK1 = target: T2, ELK1 (Homo sapiens, UniProt P19419 1-428); details: protein: recombinant; tags: N-terminal GST; dsDNA, one strand shown
# T2 sequence: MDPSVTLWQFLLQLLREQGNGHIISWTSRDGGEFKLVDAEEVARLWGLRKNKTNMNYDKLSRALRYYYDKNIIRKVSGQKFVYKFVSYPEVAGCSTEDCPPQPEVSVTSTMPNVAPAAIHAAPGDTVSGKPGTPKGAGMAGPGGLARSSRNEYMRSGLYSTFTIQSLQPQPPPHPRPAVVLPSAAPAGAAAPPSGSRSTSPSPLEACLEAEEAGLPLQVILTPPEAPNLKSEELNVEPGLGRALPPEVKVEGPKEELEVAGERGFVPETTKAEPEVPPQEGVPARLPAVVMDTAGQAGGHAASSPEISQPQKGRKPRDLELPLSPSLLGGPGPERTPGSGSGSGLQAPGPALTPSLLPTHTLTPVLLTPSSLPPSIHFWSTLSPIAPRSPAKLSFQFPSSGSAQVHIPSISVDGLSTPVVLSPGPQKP
# Procedure, shortened: as §1
# GABPA = target: T3, GABPA (Homo sapiens, UniProt Q06546 1-454); details: protein: recombinant; tags: N-terminal GST; dsDNA, one strand shown
# T3 sequence: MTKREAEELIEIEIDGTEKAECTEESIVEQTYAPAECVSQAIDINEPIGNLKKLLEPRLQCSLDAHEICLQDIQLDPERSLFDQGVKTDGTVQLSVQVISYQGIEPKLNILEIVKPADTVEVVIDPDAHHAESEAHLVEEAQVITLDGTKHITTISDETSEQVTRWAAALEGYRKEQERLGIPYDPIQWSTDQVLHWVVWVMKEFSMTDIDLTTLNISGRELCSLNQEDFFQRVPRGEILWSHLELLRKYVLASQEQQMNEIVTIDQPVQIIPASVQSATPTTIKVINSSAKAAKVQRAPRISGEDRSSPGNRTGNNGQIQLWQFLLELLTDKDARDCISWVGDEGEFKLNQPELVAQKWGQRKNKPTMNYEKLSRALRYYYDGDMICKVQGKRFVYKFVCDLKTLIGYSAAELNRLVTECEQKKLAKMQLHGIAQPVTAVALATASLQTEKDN
# Procedure, shortened: as §1
# ERG = target: T4, ERG (Homo sapiens, UniProt P11308 1-479); details: protein: recombinant; tags: N-terminal GST; dsDNA, one strand shown
# T4 sequence: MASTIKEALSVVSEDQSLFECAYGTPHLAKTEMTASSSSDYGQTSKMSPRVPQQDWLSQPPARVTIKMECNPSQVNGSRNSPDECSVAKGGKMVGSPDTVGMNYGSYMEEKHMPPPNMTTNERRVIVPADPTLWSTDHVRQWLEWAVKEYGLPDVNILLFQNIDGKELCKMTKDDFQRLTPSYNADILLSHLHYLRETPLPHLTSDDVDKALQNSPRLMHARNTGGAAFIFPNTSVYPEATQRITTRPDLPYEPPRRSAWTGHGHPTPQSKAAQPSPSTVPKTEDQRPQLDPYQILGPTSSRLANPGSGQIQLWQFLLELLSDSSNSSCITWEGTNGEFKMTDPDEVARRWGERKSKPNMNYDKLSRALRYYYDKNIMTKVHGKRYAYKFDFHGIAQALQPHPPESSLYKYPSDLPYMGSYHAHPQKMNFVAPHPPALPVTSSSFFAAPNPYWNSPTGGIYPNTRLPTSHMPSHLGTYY
# Procedure, shortened: as §1
# ELF1 = ELF1 (Homo sapiens, UniProt P32519 1-619); details: protein: recombinant; tags: N-terminal GST; dsDNA, one strand shown
# Procedure, shortened: as §1
# EHF = target: T5, EHF (Homo sapiens, UniProt Q9NZC4 1-300); details: protein: recombinant; tags: N-terminal GST; dsDNA, one strand shown
# T5 sequence: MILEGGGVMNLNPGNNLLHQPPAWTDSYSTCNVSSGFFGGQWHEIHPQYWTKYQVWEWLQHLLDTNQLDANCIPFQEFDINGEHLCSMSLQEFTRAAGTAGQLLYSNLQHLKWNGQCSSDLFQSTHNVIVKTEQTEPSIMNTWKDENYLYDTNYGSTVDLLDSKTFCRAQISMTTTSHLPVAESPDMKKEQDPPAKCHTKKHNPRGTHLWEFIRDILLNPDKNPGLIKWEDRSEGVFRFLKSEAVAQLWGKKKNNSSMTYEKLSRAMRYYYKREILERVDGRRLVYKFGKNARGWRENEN
# Procedure, shortened: as §1
# SPI1 = SPI1 (Homo sapiens, UniProt P17947 1-270); details: protein: recombinant; tags: N-terminal GST; dsDNA, one strand shown
# Procedure, shortened: as §1
# SPIB = SPIB (Homo sapiens, UniProt Q01892 1-262); details: protein: recombinant; tags: N-terminal GST; dsDNA, one strand shown
# Procedure, shortened: as §1
# ELK3 = target: T6, ELK3 (Homo sapiens, UniProt P41970 1-407); details: protein: recombinant; tags: N-terminal GST; dsDNA, one strand shown
# T6 sequence: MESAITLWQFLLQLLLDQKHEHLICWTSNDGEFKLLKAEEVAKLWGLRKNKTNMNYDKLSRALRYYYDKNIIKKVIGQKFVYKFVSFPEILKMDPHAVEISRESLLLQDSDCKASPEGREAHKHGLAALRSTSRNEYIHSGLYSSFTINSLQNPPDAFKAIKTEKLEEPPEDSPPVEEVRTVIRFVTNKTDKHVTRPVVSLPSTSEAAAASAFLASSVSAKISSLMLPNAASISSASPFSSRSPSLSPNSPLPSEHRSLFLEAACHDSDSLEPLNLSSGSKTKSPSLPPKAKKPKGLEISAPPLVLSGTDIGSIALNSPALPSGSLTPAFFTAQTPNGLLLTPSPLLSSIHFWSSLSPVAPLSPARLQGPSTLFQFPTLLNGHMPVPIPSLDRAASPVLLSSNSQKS
# Procedure, shortened: as §1
# FEV = target: T7, FEV (Homo sapiens, UniProt Q99581 1-238); details: protein: recombinant; tags: N-terminal GST; dsDNA, one strand shown
# T7 sequence: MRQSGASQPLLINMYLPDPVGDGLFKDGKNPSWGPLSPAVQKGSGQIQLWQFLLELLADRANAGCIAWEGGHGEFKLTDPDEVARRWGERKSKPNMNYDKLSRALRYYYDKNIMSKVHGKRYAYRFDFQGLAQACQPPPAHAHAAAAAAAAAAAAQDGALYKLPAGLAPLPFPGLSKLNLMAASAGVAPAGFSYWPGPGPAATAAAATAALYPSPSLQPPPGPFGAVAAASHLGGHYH
# Procedure, shortened: as §1
# ETV5 = ETV5 (Homo sapiens, UniProt P41161 1-510); details: protein: recombinant; tags: N-terminal GST; dsDNA, one strand shown
# Procedure, shortened: as §1
# HSF1 = HSF1 (Homo sapiens, UniProt Q00613 1-529); details: protein: recombinant; tags: N-terminal GST; chain copies: 3; dsDNA, one strand shown
# Procedure, shortened: as §1
# SPIC = target: T8, SPIC (Homo sapiens, UniProt Q8N5J4 1-248); details: protein: recombinant; tags: N-terminal GST; dsDNA, one strand shown
# T8 sequence: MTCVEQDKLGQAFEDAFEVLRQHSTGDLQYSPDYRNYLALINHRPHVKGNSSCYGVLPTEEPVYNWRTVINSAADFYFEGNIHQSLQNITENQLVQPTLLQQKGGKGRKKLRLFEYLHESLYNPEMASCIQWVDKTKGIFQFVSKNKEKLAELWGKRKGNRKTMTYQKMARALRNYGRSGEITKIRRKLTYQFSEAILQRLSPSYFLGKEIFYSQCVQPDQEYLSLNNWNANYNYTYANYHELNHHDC
# Procedure, shortened: as §1
# ELF4 = ELF4 (Homo sapiens, UniProt Q99607 1-663); details: protein: recombinant; tags: N-terminal GST; dsDNA, one strand shown
# Procedure, shortened: as §1
# ELK4 = target: T9, ELK4 (Homo sapiens, UniProt P28324-2 1-405); details: protein: recombinant; tags: N-terminal GST; dsDNA, one strand shown
# T9 sequence: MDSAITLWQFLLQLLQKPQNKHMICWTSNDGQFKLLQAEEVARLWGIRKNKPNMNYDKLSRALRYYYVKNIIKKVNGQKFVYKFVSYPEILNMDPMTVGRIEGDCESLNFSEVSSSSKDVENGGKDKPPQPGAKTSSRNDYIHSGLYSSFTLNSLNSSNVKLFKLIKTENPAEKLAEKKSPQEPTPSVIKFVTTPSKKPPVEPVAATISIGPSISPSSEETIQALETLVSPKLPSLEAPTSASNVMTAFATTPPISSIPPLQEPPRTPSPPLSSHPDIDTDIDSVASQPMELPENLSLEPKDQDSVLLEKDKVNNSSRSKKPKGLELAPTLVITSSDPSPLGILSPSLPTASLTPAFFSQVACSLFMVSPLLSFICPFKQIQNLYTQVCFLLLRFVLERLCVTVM
# Procedure, shortened: as §1
# ETV2 = target: T10, ETV2 (Homo sapiens, UniProt O00321 1-342); details: protein: recombinant; tags: N-terminal GST; dsDNA, one strand shown
# T10 sequence: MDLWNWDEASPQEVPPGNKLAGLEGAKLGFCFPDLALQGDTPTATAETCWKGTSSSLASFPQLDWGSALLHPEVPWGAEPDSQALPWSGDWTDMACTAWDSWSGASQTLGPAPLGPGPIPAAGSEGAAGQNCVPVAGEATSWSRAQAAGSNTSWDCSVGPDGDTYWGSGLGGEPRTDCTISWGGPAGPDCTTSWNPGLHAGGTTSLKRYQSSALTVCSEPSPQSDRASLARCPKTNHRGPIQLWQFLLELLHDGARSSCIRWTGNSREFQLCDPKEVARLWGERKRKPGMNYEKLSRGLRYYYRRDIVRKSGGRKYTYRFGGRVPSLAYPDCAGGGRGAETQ
# Procedure, shortened: as §1
# ELF3 = target: T11, ELF3 (Homo sapiens, UniProt P78545 1-371); details: protein: recombinant; tags: N-terminal GST; dsDNA, one strand shown
# T11 sequence: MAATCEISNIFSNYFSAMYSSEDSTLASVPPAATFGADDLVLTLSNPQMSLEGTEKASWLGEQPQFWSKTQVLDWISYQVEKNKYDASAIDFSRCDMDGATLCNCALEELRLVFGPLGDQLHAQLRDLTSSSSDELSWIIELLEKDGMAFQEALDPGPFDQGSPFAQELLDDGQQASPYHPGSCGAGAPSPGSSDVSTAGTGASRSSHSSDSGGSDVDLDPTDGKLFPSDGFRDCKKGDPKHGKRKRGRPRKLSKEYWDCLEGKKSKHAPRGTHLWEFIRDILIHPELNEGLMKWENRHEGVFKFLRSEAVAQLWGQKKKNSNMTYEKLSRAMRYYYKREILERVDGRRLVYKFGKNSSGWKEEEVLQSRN
# Procedure, shortened: as §1
# CRX = CRX (Homo sapiens, UniProt O43186 1-299); details: protein: recombinant; tags: N-terminal GST; dsDNA, one strand shown
# Procedure, shortened: as §1
# ETV1 = ETV1 (Homo sapiens, UniProt P50549 1-477); details: protein: recombinant; tags: N-terminal GST; dsDNA, one strand shown
# Procedure, shortened: as §1
# Chain of CRX (O43186 whole entry): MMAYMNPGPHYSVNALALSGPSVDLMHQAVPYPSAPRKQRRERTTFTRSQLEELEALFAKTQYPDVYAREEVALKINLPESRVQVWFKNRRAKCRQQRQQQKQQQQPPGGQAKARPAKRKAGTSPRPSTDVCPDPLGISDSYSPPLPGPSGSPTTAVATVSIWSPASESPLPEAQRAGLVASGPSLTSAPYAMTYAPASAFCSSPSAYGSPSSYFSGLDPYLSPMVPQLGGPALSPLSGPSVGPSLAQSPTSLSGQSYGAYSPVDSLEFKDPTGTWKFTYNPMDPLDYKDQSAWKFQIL
# Chain of ELF1 (P32519 whole entry): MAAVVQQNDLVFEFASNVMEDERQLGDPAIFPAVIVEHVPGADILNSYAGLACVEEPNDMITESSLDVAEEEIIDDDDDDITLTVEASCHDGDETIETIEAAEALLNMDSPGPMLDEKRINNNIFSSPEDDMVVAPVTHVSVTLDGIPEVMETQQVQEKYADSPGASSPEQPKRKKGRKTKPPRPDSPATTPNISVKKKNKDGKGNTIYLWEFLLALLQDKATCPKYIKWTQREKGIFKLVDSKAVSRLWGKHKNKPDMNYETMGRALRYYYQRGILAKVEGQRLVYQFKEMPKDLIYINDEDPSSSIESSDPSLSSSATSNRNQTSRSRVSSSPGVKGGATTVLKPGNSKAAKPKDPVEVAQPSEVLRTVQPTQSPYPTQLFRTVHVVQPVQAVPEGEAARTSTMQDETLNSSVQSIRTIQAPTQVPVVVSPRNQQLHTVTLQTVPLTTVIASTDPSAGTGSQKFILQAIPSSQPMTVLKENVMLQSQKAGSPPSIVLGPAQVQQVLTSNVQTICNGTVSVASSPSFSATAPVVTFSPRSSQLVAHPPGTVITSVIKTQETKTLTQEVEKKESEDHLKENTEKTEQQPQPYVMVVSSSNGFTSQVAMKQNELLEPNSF
# Chain of SPIB (Q01892 whole entry): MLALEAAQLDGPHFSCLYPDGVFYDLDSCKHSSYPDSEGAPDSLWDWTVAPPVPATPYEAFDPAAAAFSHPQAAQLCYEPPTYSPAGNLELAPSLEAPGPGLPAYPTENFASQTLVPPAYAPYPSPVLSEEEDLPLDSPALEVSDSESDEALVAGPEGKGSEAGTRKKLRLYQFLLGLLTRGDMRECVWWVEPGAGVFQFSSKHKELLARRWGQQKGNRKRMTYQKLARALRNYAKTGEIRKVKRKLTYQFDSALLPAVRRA
# Chain of ETV1 (P50549 whole entry): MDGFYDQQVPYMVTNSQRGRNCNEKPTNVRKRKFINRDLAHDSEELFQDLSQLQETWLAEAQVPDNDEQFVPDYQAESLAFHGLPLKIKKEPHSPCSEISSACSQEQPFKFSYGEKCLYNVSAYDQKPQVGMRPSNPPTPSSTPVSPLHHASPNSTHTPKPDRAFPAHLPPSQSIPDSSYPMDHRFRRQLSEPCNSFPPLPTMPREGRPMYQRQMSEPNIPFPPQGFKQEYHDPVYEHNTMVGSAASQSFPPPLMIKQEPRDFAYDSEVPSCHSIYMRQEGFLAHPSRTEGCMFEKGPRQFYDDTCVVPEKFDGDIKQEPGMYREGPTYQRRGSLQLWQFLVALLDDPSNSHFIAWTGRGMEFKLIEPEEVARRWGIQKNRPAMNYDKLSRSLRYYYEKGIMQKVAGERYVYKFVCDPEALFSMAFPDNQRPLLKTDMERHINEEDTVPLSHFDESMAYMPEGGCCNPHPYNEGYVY
# Chain of ELF4 (Q99607 whole entry): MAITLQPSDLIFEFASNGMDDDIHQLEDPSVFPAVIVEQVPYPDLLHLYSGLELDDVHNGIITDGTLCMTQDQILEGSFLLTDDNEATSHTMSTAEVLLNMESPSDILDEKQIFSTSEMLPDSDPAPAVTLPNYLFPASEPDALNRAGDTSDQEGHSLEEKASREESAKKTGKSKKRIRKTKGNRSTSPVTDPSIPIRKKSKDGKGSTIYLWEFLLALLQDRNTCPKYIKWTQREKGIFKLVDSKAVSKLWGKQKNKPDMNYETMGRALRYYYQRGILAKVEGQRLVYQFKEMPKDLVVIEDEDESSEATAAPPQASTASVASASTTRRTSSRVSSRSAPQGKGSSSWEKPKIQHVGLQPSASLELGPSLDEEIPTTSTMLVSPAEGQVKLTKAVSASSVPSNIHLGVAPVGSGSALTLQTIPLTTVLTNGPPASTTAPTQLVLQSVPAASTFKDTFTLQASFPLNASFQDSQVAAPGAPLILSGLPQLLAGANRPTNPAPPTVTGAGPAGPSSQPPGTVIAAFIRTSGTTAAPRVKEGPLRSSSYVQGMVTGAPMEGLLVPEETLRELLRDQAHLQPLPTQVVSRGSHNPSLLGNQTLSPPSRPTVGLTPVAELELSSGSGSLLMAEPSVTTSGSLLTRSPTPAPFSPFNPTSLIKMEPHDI
# Chain of HSF1 (Q00613 whole entry): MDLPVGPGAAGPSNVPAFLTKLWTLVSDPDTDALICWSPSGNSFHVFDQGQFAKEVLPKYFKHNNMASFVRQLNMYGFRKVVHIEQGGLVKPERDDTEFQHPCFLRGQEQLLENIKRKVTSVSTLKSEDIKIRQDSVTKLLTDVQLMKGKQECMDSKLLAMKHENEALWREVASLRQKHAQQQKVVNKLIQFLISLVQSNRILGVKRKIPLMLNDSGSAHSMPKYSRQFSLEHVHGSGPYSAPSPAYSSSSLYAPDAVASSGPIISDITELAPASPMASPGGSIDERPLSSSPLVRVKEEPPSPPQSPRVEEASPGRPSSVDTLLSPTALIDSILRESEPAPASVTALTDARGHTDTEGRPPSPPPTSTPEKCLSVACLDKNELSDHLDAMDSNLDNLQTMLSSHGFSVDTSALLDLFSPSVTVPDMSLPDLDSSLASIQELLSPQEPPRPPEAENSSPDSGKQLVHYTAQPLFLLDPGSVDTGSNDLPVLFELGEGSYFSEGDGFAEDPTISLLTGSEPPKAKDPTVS
# Chain of ETV5 (P41161 whole entry): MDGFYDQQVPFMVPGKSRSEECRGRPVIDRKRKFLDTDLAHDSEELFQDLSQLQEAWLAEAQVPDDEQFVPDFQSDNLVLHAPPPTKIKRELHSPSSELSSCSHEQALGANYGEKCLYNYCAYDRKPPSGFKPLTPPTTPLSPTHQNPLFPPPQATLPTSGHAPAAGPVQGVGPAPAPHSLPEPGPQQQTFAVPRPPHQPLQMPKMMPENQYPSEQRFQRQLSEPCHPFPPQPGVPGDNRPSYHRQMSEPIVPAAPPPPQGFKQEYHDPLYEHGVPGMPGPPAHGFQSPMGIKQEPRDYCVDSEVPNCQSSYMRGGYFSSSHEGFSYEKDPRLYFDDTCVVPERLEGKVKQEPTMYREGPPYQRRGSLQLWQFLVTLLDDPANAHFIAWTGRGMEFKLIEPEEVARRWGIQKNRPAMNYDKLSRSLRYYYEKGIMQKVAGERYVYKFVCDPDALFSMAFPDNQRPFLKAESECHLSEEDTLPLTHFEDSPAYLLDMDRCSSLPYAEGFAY
sequence,measurement,setting,value
TTGCCT,binding signal,FLI1,"1.16 fold enrichment (6-mer frequency, TF over GST control)"
same,binding signal,ELK1,"1.18 fold enrichment (6-mer frequency, TF over GST control)"
same,binding signal,GABPA,"1.15 fold enrichment (6-mer frequency, TF over GST control)"
same,binding signal,ERG,"1.17 fold enrichment (6-mer frequency, TF over GST control)"
same,binding signal,ELF1,"1.21 fold enrichment (6-mer frequency, TF over GST control)"
same,binding signal,EHF,"1.13 fold enrichment (6-mer frequency, TF over GST control)"
same,binding signal,SPI1,"1.15 fold enrichment (6-mer frequency, TF over GST control)"
same,binding signal,SPIB,"1.25 fold enrichment (6-mer frequency, TF over GST control)"
same,binding signal,ELK3,"1.3 fold enrichment (6-mer frequency, TF over GST control)"
same,binding signal,FEV,"1.19 fold enrichment (6-mer frequency, TF over GST control)"
same,binding signal,ETV5,"1.22 fold enrichment (6-mer frequency, TF over GST control)"
same,binding signal,HSF1,"1.13 fold enrichment (6-mer frequency, TF over GST control)"
same,binding signal,SPIC,"1.42 fold enrichment (6-mer frequency, TF over GST control)"
same,binding signal,ELF4,"1.29 fold enrichment (6-mer frequency, TF over GST control)"
same,binding signal,ELK4,"1.2 fold enrichment (6-mer frequency, TF over GST control)"
same,binding signal,ETV2,"1.19 fold enrichment (6-mer frequency, TF over GST control)"
same,binding signal,ELF3,"1.42 fold enrichment (6-mer frequency, TF over GST control)"
same,binding signal,CRX,"1.16 fold enrichment (6-mer frequency, TF over GST control)"
same,binding signal,ETV1,"1.37 fold enrichment (6-mer frequency, TF over GST control)"
